Compound activity: PubChem BioAssay, National Center for Advancing Translational Sciences (NCATS)
Most compounds without a hit are left out; they make up all but 11% or so of the library.
HTT cytoprotect: protects HTT-Q103 PC12 cells, measured by ATP; PC12 HTT-Q103 induced, cytoprotection, ATP luminescence, 40 h; Potency, µM (titrated, usually from 56.4 µM), for inactives: cytoprotection (ATP increase), actives largely listed as activators; hit rate 0.14% among 230,000; active means well fitted curve in the direction sought with a large enough effect; inconclusive means small, poorly fitted or top-dose-only effect, or another doubt; inactive means no such curve, though single readings can be large; an effect the other way counts as inactive or inconclusive; further: potency means the concentration at half of the fitted maximal effect; % of control where 0% means no effect; nearly all actives have a fitted effect of over 45% in size
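Rat PC12, Q103 Htt exon1-GFP fusion, ecdysone promoter; tebufenozide inducer 100 nM final; compound titration; qHTS, 1500 cells/well; ATPlite luminescent read.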
ALDH1A1 inh: blocks purified human ALDH1A1 activity; P00352; Purified ALDH1A1, NADH fluorescence, propionaldehyde substrate; Potency, µM (series often up to 75.3 µM), inactives show at the highest dose activity, negative = inhibition, actives largely listed as inhibitors; hit rate 7.3% among 220,000;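 further: potency means the concentration at half of the fitted maximal effect; plate controls were no enzyme wells and a reference inhibitor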
Target sequence (P00352 whole entry, looked up): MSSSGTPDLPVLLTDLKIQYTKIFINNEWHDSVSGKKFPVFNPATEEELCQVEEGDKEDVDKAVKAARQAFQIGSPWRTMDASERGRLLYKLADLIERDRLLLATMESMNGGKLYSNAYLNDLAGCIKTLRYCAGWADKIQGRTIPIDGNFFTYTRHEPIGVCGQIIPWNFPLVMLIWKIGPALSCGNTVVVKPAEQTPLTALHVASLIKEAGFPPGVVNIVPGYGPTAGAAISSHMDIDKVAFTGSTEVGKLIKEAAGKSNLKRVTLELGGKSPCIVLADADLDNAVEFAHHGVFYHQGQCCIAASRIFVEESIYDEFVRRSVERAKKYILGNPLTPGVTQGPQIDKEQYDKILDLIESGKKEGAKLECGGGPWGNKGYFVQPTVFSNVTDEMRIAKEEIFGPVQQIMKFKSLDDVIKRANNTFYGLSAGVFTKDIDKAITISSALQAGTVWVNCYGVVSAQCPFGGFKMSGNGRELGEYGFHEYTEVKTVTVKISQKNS
GoLoco inh red: inhibitors of human Gai1-RGS12 GoLoco interaction (red fluorophore). P63096. Gai1:RGS12 GoLoco peptide FP, rhodamine, 10 min. Potency, µM (series often up to 61.6 µM), for inactives: at the top dose activity, negative = inhibition, usual class: inhibitors. hit rate 0.44% among 230,000; active means well fitted inhibition curve with a large enough effect, not every such curve was filed as active; inactive means no such curve, though single readings can be large or run the other way; further: potency means the concentration at half of the fitted maximal effect; on the % scale 0 is the no-effect control and ±100 the full control effect; nearly all actives have a fitted effect of over 30% in size
PNC assembly inh: blocks assembly of the perinucleolar compartment. PC3M PTB-GFP, PNC prevalence imaging, 16 h; hits give low values. activity change (PNC), negative = inhibition, % at 10 µM. hit rate 3.1% among 140,000. AID 2417;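 active means readout at or below -70, meaning at least 70% loss of cells showing the perinucleolar compartment, a nuclear body marking cancer cells; inconclusive means readout between -30 and a set limit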;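 further: plate controls were DMSO wells for no effect and camptothecin positive control wells for full effect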
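Compounds are pinned in duplicate onto adhered PC3M cells stably expressing GFP-tagged PTB and incubated 16 h at 37 C. Cells are then fixed, nuclei stained with Hoechst, and PNC-positive cells counted.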
HttQ103 aggreg: mutant huntingtin aggregation inhibition; PC12 HttQ103-GFP aggregates, Acumen cytometry, 40 h; AID 1688; Potency, µM (series often up to 46.1 µM), for inactives: top-dose activity change, negative = inhibition, usual class: inhibitors; hit rate 1.1% among 220,000; active means well fitted curve in the direction sought with a large enough effect; inconclusive means small, poorly fitted or top-dose-only effect, or another doubt; inactive means no such curve, though single readings can be large; an effect the other way counts as inactive or inconclusive; further: potency means the concentration at half of the fitted maximal effect; on the % scale 0 is the no-effect control and ±100 the full control effect; nearly all actives have a fitted effect of over 60% in size
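Steps: seed 1500 PC12 HTTQ103-GFP cells/well; add tebufenozide, 100 nM final; add compound titration; add ATPLite reagent; quantify GFP aggregates by laser scanning cytometry.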
HPGD inh: HPGD (human) dehydrogenase inhibition. P15428. purified HPGD, NADH fluorescence kinetic, PGE2 substrate. AID 894. hit rate 4.3% among 150,000. Potency, µM, for inactives: top-dose activity change, negative = inhibition, most hits filed as inhibitors; further: potency means the concentration at half of the fitted maximal effect; on the % scale 0 is the no-effect control and ±100 the full control effect
Target sequence (P15428 whole entry, looked up): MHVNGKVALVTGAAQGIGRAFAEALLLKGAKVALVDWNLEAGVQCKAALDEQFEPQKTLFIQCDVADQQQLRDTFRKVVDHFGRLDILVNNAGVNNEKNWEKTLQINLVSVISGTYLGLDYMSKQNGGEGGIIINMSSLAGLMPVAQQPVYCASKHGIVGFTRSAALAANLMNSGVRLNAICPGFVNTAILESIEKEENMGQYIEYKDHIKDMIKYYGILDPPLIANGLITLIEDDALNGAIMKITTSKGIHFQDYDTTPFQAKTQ
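20 nM HPGD preincubated 15 min at room temperature with compound in 50 mM Tris-HCl pH 8, 0.01% Tween 20. Started with 1 mM NAD+ and 30 uM prostaglandin E2; NADH fluorescence (360/450 nm) read 5 times over 30-s intervals, last minus first.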
Starred values were filed as active, the others as inactive; ! = not active in a repeat; [ ] = dose if it differs, or a comment. Unless noted, the call rests on the fitted dose curve; in most records, active means well fitted inhibition curve with a large enough effect (not every such curve was filed as active); inconclusive means small, poorly fitted or top-dose-only effect, or another doubt; inactive means no such curve, though single readings can be large or run the other way.

For C[C@@H]1CC[C@H]2[C@@H](C)C(=O)O[C@@H]3OC4(C)CC[C@@H]1[C@]32OO4 the results were ALDH1A1 inh 25µM*, GoLoco inh red 1% and HPGD inh -8%.
CO[C@@H]([CH2][Hg])CN1C(=O)c2ccccc2S1(=O)=O.Cn1c(=O)c2nc[nH]c2n(C)c1=O was read as HTT cytoprotect -2%[10 µM], ALDH1A1 inh 3.2µM*, GoLoco inh red -9%[14.2 µM] and HPGD inh 1.4µM*.
For CC(C)(O)C1O[C@H]2CC[C@@]3(C)[C@@](O)(CC[C@H]4Cc5c([nH]c6ccccc56)[C@@]43C)C2=CC1=O (some centres undefined) the results were HTT cytoprotect -121%, ALDH1A1 inh -7% and GoLoco inh red 3%.
For C=C(C)CSc1nnc([C@@H](N)Cc2c[nH]c3ccccc23)o1 the results were HTT cytoprotect 7%[0.074 µM], ALDH1A1 inh 16µM*, GoLoco inh red 16%, PNC assembly inh -27, HttQ103 aggreg 2% and HPGD inh inconclusive.
Screening O=[N+]([O-])c1cccc(O)c1 returned HTT cytoprotect 25%, ALDH1A1 inh inconclusive, GoLoco inh red -7% and HPGD inh -10%.
For CCOC(=O)C1CCCN(c2ccc([N+](=O)[O-])c3nonc23)C1 (centres undefined) the results were HTT cytoprotect -31%, ALDH1A1 inh inconclusive, GoLoco inh red 16µM* and HttQ103 aggreg inconclusive.
Screening Cc1ccc(/C=C2\C(=O)NC(=S)N(c3ccc(F)cc3)C2=O)s1 returned HTT cytoprotect -28%, ALDH1A1 inh inconclusive, GoLoco inh red 4% and HttQ103 aggreg 3%.
For O=[N+]([O-])c1ccc(F)c([N+](=O)[O-])c1 the results were HTT cytoprotect 9%, ALDH1A1 inh 20µM*, GoLoco inh red -25%, HttQ103 aggreg 7% and HPGD inh -24%.
C=CCN1C(=O)/C(=C/c2cccs2)C(=O)NC1=S was read as HTT cytoprotect 35%[10 µM], ALDH1A1 inh 8.9µM*, GoLoco inh red 227%, PNC assembly inh inconclusive, HttQ103 aggreg -1% and HPGD inh 3.2µM*.
For CC1(C)N([O-])[N+](=O)C1(C)Br (centres undefined) the results were HTT cytoprotect -29%, ALDH1A1 inh 11µM*, GoLoco inh red -12% and HPGD inh 32µM*.
For O=C(OCC(=O)N1CCN(c2ccccc2)CC1)c1cnc(Cl)c(Cl)c1 the results were HTT cytoprotect -28%, ALDH1A1 inh 8.9µM*, GoLoco inh red -4% and HttQ103 aggreg -5%.
`CC(=O)O[C@H]1C(=O)[C@@]2(C)C([C@H](OC(=O)c3ccccc3)[C@]3(O)C[C@H](OC(=O)[C@H](O)[C@@H](NC(=O)c4ccccc4)c4ccccc4)C(C)=C1C3(C)C)[C@]1(OC(C)=O)CO[C@@H]1C[C@@H]2OC(=O)[C@H](C)NC(=O)c1ccc(-c2c3ccc(=O)cc-3oc3cc(O)ccc23)c(C(=O)O)c1` (some centres undefined) gave HTT cytoprotect -150%[10 µM], ALDH1A1 inh 0%[13.5 µM], GoLoco inh red 2µM* and HPGD inh -4%.
Cl/C=C/CCl was read as HTT cytoprotect 0%, ALDH1A1 inh -3%, GoLoco inh red 5% and HPGD inh -5%.
CC(=O)OC[C@]12CCC(C)=C[C@H]1O[C@@H]1[C@H](O)[C@@H](OC(C)=O)[C@@]2(C)[C@]12CO2 was read as HTT cytoprotect -76%[10 µM], GoLoco inh red 2% and HttQ103 aggreg 0.1µM*.
CCN1/C(=C\C=C\C2=[N+](CC)c3ccccc3C2(C)C)C(C)(C)c2ccccc21 was read as HTT cytoprotect -110%, ALDH1A1 inh 6%, GoLoco inh red inactive, PNC assembly inh inconclusive, HttQ103 aggreg 0.56µM* and HPGD inh -7%.
`COc1ccc(N2C(=O)/C(=C/C=C/c3ccccc3[N+](=O)[O-])C(=O)NC2=S)cc1` gave HTT cytoprotect 29%, ALDH1A1 inh 8.9µM*, GoLoco inh red 7% and HttQ103 aggreg -8%.
O=C(O)c1cc(O)c(O)c(O)c1 was read as HTT cytoprotect -346%, ALDH1A1 inh 2µM*, GoLoco inh red -9%, HttQ103 aggreg 10% and HPGD inh 7.1µM*!.
CNc1ccccc1C(=O)O was read as ALDH1A1 inh inconclusive, GoLoco inh red 5% and HPGD inh inconclusive.
For Cc1nc2cc([N+](=O)[O-])ccc2c(=O)n1-c1ccccc1[N+](=O)[O-] the results were HTT cytoprotect 14%[10 µM], ALDH1A1 inh 32µM*, GoLoco inh red 9% and HttQ103 aggreg 10%[9.22 µM].
`CCCCC[CH2][Hg][S]C1=C2N=CNC2NC(N)=N1` (centres undefined) gave ALDH1A1 inh 0.32µM*, GoLoco inh red -71%[14.2 µM] and HPGD inh 0.71µM*.
For Cc1cc(C)c(Cn2c(C(=O)O)c(C=O)c3ccccc32)c(C)c1 the results were HTT cytoprotect -40%, ALDH1A1 inh 14µM*, GoLoco inh red 182% and HttQ103 aggreg 17%.
`Oc1ccc2c3c1O[C@@H]1c4[nH]c5c(c4C[C@@]4(O)[C@@H](C2)N(CC2CC2)CC[C@]314)C[C@]1(O)[C@@H]2Cc3ccc(O)c4c3[C@@]1(CCN2CC1CC1)[C@H]5O4` gave HTT cytoprotect -12%[1.9 µM].
Screening O=S(=O)(O)F returned HTT cytoprotect -1%, ALDH1A1 inh -82%, GoLoco inh red -34% and HPGD inh -23%.
`CN1CCCC(C(=O)c2ccccc2)C1` (centres undefined) gave HTT cytoprotect -5%, ALDH1A1 inh 8%, GoLoco inh red 9%, PNC assembly inh 82, HttQ103 aggreg -4% and HPGD inh -8%.
For CCNC(C)(C)[C@@H](SS)c1ccc(Br)cc1 the results were HTT cytoprotect -19%[10 µM], ALDH1A1 inh inconclusive, GoLoco inh red -9%[14.2 µM] and HPGD inh 3.2µM*.
Screening c1ccc(P(c2ccccc2)c2ccccc2)cc1 returned HTT cytoprotect 1% and GoLoco inh red 16%.
For Cc1cc(NC(=O)CCl)on1 the results were HTT cytoprotect -11%, ALDH1A1 inh 3.5µM*, GoLoco inh red 4% and HttQ103 aggreg -8%.
C=CCCC#N was read as HTT cytoprotect -22%, ALDH1A1 inh 3.2µM*, GoLoco inh red -48% and HPGD inh -10%.
C[C@@H]1CC[C@H]2[C@@H](C)C(=O)O[C@@H]3OC4(C)CC[C@@H]1C32OO4 (some centres undefined) was read as HTT cytoprotect -154%, ALDH1A1 inh 3%, GoLoco inh red 2%, HttQ103 aggreg 3.2µM* and HPGD inh -3%.
